According to PubChem BioAssay AID1159580 (chemical genetic matrix, 2015):
Hit rate of the full screen: of about 5,500 compounds, about 2,000 (36%) were called active. Another 18% or so got no clear call; they are omitted. No stated cut-off is given here; in the data, active means normalized growth mostly below about 0.91 (no sharp cut-off); inconclusive means no clear call, values can overlap the other calls; inactive means mostly above about 0.92. The list shows a part of the results.

Assay: chemical genetic growth profiling, strain panel (AID 1159580);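 further: tested at 20 µM; growth read once vehicle control cultures reached saturation at 30 °C; 1 = growth at the plate median or of vehicle wells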
Conditions: growth OD

Measured: normalized growth

O=c1c(O)c(-c2ccccc2)oc2cc(O)ccc12
inactive: S. cerevisiae deletion strains, locus YKL009W, strain mrt4, stronger effect = lower value 0.932 | S. cerevisiae deletion strains, locus YKL068W, stronger effect = lower value 0.948 | S. cerevisiae deletion strains, locus YLR102C, strain apc9, stronger effect = lower value 0.935 | S. cerevisiae deletion strains, locus YLR113W, strain HOG1, stronger effect = lower value 1 | S. cerevisiae deletion strains, locus YMR125W, strain sto1, stronger effect = lower value 0.929 | S. cerevisiae deletion strains, locus YNL183C, strain NPR1, stronger effect = lower value 0.98 | S. cerevisiae deletion strains, locus YNL250W, strain rad50, stronger effect = lower value 0.927 | S. cerevisiae deletion strains, locus YNL298W, strain CLA4, stronger effect = lower value 0.914 | S. cerevisiae deletion strains, locus YNL322C, strain KRE1 (second series), stronger effect = lower value 0.971 | S. cerevisiae deletion strains, locus YOL012C, strain htz1 0.446 | S. cerevisiae deletion strains, locus YOR144C, strain elg1, stronger effect = lower value 0.94 | S. cerevisiae deletion strains, locus YOR231W, strain MKK1, stronger effect = lower value 1.03 | S. cerevisiae deletion strains, locus YPL256C, strain CLN2, stronger effect = lower value 1.06 | S. cerevisiae deletion strains, locus YPR141C, strain kar3, stronger effect = lower value 0.942
active: S. cerevisiae deletion strains, locus YKL085W, strain MDH1 (second series), stronger effect = lower value 0.911 | S. cerevisiae deletion strains, locus YKL085W, strain MDH1, stronger effect = lower value 0.911 | S. cerevisiae deletion strains, locus YKL160W, strain elf1, stronger effect = lower value 0.772 | S. cerevisiae deletion strains, locus YKL190W, strain CNB1, stronger effect = lower value 0.4 | S. cerevisiae deletion strains, locus YKR001C, strain vps1, stronger effect = lower value 0.708 | S. cerevisiae deletion strains, locus YKR026C, strain gcn3, stronger effect = lower value 0.879 | S. cerevisiae deletion strains, locus YKR091W, strain srl3, stronger effect = lower value 0.834 | S. cerevisiae deletion strains, locus YLL001W, strain dnm1, stronger effect = lower value 0.827 | S. cerevisiae deletion strains, locus YLL026W, stronger effect = lower value 0.558 | S. cerevisiae deletion strains, locus YLL041C, strain sdh2, stronger effect = lower value 0.85 | S. cerevisiae deletion strains, locus YLR027C, strain aat2, stronger effect = lower value 0.701 | S. cerevisiae deletion strains, locus YLR039C, strain RIC1, stronger effect = lower value 0.236 | S. cerevisiae deletion strains, locus YLR058C, strain SHM2, stronger effect = lower value 0.514 | S. cerevisiae deletion strains, locus YLR221C, strain rsa3, stronger effect = lower value 0.759 | S. cerevisiae deletion strains, locus YLR258W, strain gsy2, stronger effect = lower value 0.699 | S. cerevisiae deletion strains, locus YLR262C, strain YPT6 (second series), stronger effect = lower value 0.341 | S. cerevisiae deletion strains, locus YLR262C, strain YPT6, stronger effect = lower value 0.263 | S. cerevisiae deletion strains, locus YLR268W, strain sec22, stronger effect = lower value 0.62 | S. cerevisiae deletion strains, locus YLR320W, strain mms22, stronger effect = lower value 0.674 | S. cerevisiae deletion strains, locus YLR330W, strain CHS5, stronger effect = lower value 0.663 | S. cerevisiae deletion strains, locus YLR342W, strain FKS1 (second series), stronger effect = lower value 0.51 | S. cerevisiae deletion strains, locus YLR342W, strain FKS1, stronger effect = lower value 0.765 | S. cerevisiae deletion strains, locus YLR357W, strain rsc2, stronger effect = lower value 0.717 | S. cerevisiae deletion strains, locus YLR370C, strain arc18, stronger effect = lower value 0.738 | S. cerevisiae deletion strains, locus YLR371W, strain rom2, stronger effect = lower value 0.636 | S. cerevisiae deletion strains, locus YLR384C, strain iki3, stronger effect = lower value 0.906 | S. cerevisiae deletion strains, locus YLR418C, strain cdc73, stronger effect = lower value 0.357 | S. cerevisiae deletion strains, locus YML016C, strain PPZ1, stronger effect = lower value 0.455 | S. cerevisiae deletion strains, locus YML032C, strain rad52, stronger effect = lower value 0.872 | S. cerevisiae deletion strains, locus YML120C, strain ndi1, stronger effect = lower value 0.887 | S. cerevisiae deletion strains, locus YML124C, strain tub3, stronger effect = lower value 0.827 | S. cerevisiae deletion strains, locus YMR058W, strain fet3, stronger effect = lower value 0.104 | S. cerevisiae deletion strains, locus YMR078C, strain ctf18, stronger effect = lower value 0.909 | S. cerevisiae deletion strains, locus YMR129W, stronger effect = lower value 0.838 | S. cerevisiae deletion strains, locus YMR205C, strain PFK2, stronger effect = lower value 0.639 | S. cerevisiae deletion strains, locus YMR223W, strain ubp8, stronger effect = lower value 0.685 | S. cerevisiae deletion strains, locus YMR231W, strain pep5, stronger effect = lower value 0.336 | S. cerevisiae deletion strains, locus YMR307W, strain GAS1, stronger effect = lower value 0.328 | S. cerevisiae deletion strains, locus YNL067W, strain RPL9B, stronger effect = lower value 0.496 | S. cerevisiae deletion strains, locus YNL071W, strain lat1, stronger effect = lower value 0.709 | S. cerevisiae deletion strains, locus YNL128W, strain TEP1, stronger effect = lower value 0.319 | S. cerevisiae deletion strains, locus YNL153C, strain GIM3, stronger effect = lower value 0.577 | S. cerevisiae deletion strains, locus YNL209W, strain ssb2, stronger effect = lower value 0.335 | S. cerevisiae deletion strains, locus YNL233W, strain BNI4, stronger effect = lower value 0.479 | S. cerevisiae deletion strains, locus YNL248C, strain rpa49, stronger effect = lower value 0.859 | S. cerevisiae deletion strains, locus YNL271C, strain bni1, stronger effect = lower value 0.858 | S. cerevisiae deletion strains, locus YNL307C, strain MCK1, stronger effect = lower value 0.745 | S. cerevisiae deletion strains, locus YNL322C, strain KRE1, stronger effect = lower value 0.415 | S. cerevisiae deletion strains, locus YNR049C, strain mso1, stronger effect = lower value 0.895 | S. cerevisiae deletion strains, locus YNR052C, strain pop2, stronger effect = lower value 0.713 | S. cerevisiae deletion strains, locus YOL006C, strain TOP1, stronger effect = lower value 0.167 | S. cerevisiae deletion strains, locus YOL147C, strain pex11, stronger effect = lower value 0.914 | S. cerevisiae deletion strains, locus YOR001W, strain rrp6, stronger effect = lower value 0.873 | S. cerevisiae deletion strains, locus YOR061W, strain CKA2, stronger effect = lower value 0.682 | S. cerevisiae deletion strains, locus YOR069W, strain VPS5, stronger effect = lower value 0.614 | S. cerevisiae deletion strains, locus YOR070C, strain gyp1, stronger effect = lower value 0.739 | S. cerevisiae deletion strains, locus YOR080W, strain dia2, stronger effect = lower value 0.777 | S. cerevisiae deletion strains, locus YOR083W, strain WHI5, stronger effect = lower value 0.695 | S. cerevisiae deletion strains, locus YOR106W, strain vam3, stronger effect = lower value 0.27 | S. cerevisiae deletion strains, locus YOR136W, strain idh2, stronger effect = lower value 0.909 | S. cerevisiae deletion strains, locus YOR184W, strain ser1, stronger effect = lower value 0.5 | S. cerevisiae deletion strains, locus YOR265W, strain rbl2, stronger effect = lower value 0.71 | S. cerevisiae deletion strains, locus YOR270C, strain vph1, stronger effect = lower value 0.306 | S. cerevisiae deletion strains, locus YOR290C, strain snf2, stronger effect = lower value 0.754 | S. cerevisiae deletion strains, locus YOR316C, strain cot1, stronger effect = lower value 0.903 | S. cerevisiae deletion strains, locus YPL051W, strain arl3, stronger effect = lower value 0.439 | S. cerevisiae deletion strains, locus YPL055C, strain LGE1, stronger effect = lower value 0.363 | S. cerevisiae deletion strains, locus YPL078C, strain atp4, stronger effect = lower value 0.845 | S. cerevisiae deletion strains, locus YPL106C, strain sse1, stronger effect = lower value 0.65 | S. cerevisiae deletion strains, locus YPL240C, strain hsp82, stronger effect = lower value 0.81 | S. cerevisiae deletion strains, locus YPL241C, strain CIN2, stronger effect = lower value 0.719 | S. cerevisiae deletion strains, locus YPR119W, strain clb2, stronger effect = lower value 0.931 | S. cerevisiae deletion strains, locus YPR163C, strain tif3, stronger effect = lower value 0.844 | S. cerevisiae deletion strains, locus YPR167C, strain met16, stronger effect = lower value 0.734 | S. cerevisiae deletion strains, strain wtn01, stronger effect = lower value 0.751 | S. cerevisiae strains, strain wild type, stronger effect = lower value 0.246
